Measurements reported in publication doi:10.1101/2024.03.05.583629.

target: pT7_6His-AlfaTag-HOXD13 (human, UniProt P35453 263-343); assay: PADIT-seq; conditions: dsDNA, one strand shown
Sequence (P35453 263-343): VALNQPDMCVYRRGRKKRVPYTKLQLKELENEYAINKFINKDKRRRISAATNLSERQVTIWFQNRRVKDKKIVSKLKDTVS

| Sequence | binding signal [log2FC] |
| --- | --- |
| CTCGAGGATATCAAGATCTGGCCTCGGCAAACTAAAAGGAACCTCTAGCTAGCCGACTCACTATAGGGATAATCGCCCTGAGCAAAGACC | -0.484 ± 0.203 |
| CTCGAGGATATCAAGATCTGGCCTCGGCATTTTATATGGAACCTCTAGCTAGCCGACTCACTATAGGGATAATCGCCCTGAGCAAAGACC | 3.31 ± 0.0819 |
| CTCGAGGATATCAAGATCTGGCCTCGGCCGCCCACTGGGAACCTCTAGCTAGCCGACTCACTATAGGGATAATCGCCCTGAGCAAAGACC | -0.571 ± 0.123 |
| CTCGAGGATATCAAGATCTGGCCTCGGCGTTTTACCAGGAACCTCTAGCTAGCCGACTCACTATAGGGATAATCGCCCTGAGCAAAGACC | 0.423 ± 0.103 |
| CTCGAGGATATCAAGATCTGGCCTCGGCAGGATAAAAGGAACCTCTAGCTAGCCGACTCACTATAGGGATAATCGCCCTGAGCAAAGACC | 0.374 ± 0.0721 |
| CTCGAGGATATCAAGATCTGGCCTCGGCGCGTGGACAGGAACCTCTAGCTAGCCGACTCACTATAGGGATAATCGCCCTGAGCAAAGACC | -1.05 ± 0.134 |
| CTCGAGGATATCAAGATCTGGCCTCGGCTTTTTAGAAGGAACCTCTAGCTAGCCGACTCACTATAGGGATAATCGCCCTGAGCAAAGACC | 0.559 ± 0.108 |
| CTCGAGGATATCAAGATCTGGCCTCGGCCGCCCAATGGGAACCTCTAGCTAGCCGACTCACTATAGGGATAATCGCCCTGAGCAAAGACC | -0.785 ± 0.113 |
| CTCGAGGATATCAAGATCTGGCCTCGGCTAGCTAAAAGGAACCTCTAGCTAGCCGACTCACTATAGGGATAATCGCCCTGAGCAAAGACC | -0.637 ± 0.145 |
| CTCGAGGATATCAAGATCTGGCCTCGGCCTTTTAAGGGGAACCTCTAGCTAGCCGACTCACTATAGGGATAATCGCCCTGAGCAAAGACC | 1.67 ± 0.0786 |
| CTCGAGGATATCAAGATCTGGCCTCGGCGTATGGGCGGGAACCTCTAGCTAGCCGACTCACTATAGGGATAATCGCCCTGAGCAAAGACC | -0.957 ± 0.105 |

target: pT7_6His-AlfaTag-ZIF268 (human, UniProt P18146 335-423); assay: PADIT-seq; conditions: dsDNA, one strand shown

| Sequence | binding signal [log2FC] |
| --- | --- |
| CTCGAGGATATCAAGATCTGGCCTCGGCTCATGGGCGGGAACCTCTAGCTAGCCGACTCACTATAGGGATAATCGCCCTGAGCAAAGACC | 0.0784 ± 0.105 |
| CTCGAGGATATCAAGATCTGGCCTCGGCACACCACGCGGAACCTCTAGCTAGCCGACTCACTATAGGGATAATCGCCCTGAGCAAAGACC | 0.0231 ± 0.103 |
| CTCGAGGATATCAAGATCTGGCCTCGGCCGCTTGCGCGGAACCTCTAGCTAGCCGACTCACTATAGGGATAATCGCCCTGAGCAAAGACC | 0.0632 ± 0.103 |
| CTCGAGGATATCAAGATCTGGCCTCGGCCGATGGGCGGGAACCTCTAGCTAGCCGACTCACTATAGGGATAATCGCCCTGAGCAAAGACC | 0.00701 ± 0.0902 |
| CTCGAGGATATCAAGATCTGGCCTCGGCCGCCCAGGAGGAACCTCTAGCTAGCCGACTCACTATAGGGATAATCGCCCTGAGCAAAGACC | 0.0116 ± 0.118 |
| CTCGAGGATATCAAGATCTGGCCTCGGCGCGTGGGTTGGAACCTCTAGCTAGCCGACTCACTATAGGGATAATCGCCCTGAGCAAAGACC | 2.53 ± 0.0963 |
| CTCGAGGATATCAAGATCTGGCCTCGGCATCCCACGCGGAACCTCTAGCTAGCCGACTCACTATAGGGATAATCGCCCTGAGCAAAGACC | 0.41 ± 0.087 |
| CTCGAGGATATCAAGATCTGGCCTCGGCGCGTGGTTAGGAACCTCTAGCTAGCCGACTCACTATAGGGATAATCGCCCTGAGCAAAGACC | 0.357 ± 0.094 |
| CTCGAGGATATCAAGATCTGGCCTCGGCCTTTTACGAGGAACCTCTAGCTAGCCGACTCACTATAGGGATAATCGCCCTGAGCAAAGACC | 0.0308 ± 0.0876 |
| CTCGAGGATATCAAGATCTGGCCTCGGCGACATAAAAGGAACCTCTAGCTAGCCGACTCACTATAGGGATAATCGCCCTGAGCAAAGACC | 0.00765 ± 0.0777 |
| CTCGAGGATATCAAGATCTGGCCTCGGCGCGTTGGCGGGAACCTCTAGCTAGCCGACTCACTATAGGGATAATCGCCCTGAGCAAAGACC | 1.75 ± 0.117 |
| CTCGAGGATATCAAGATCTGGCCTCGGCTTTTTATCGGGAACCTCTAGCTAGCCGACTCACTATAGGGATAATCGCCCTGAGCAAAGACC | 0.00149 ± 0.091 |
| CTCGAGGATATCAAGATCTGGCCTCGGCACGTGGGCGGGAACCTCTAGCTAGCCGACTCACTATAGGGATAATCGCCCTGAGCAAAGACC | 3.56 ± 0.0868 |
| CTCGAGGATATCAAGATCTGGCCTCGGCCTTTTAGTGGGAACCTCTAGCTAGCCGACTCACTATAGGGATAATCGCCCTGAGCAAAGACC | 0.00894 ± 0.0794 |
| CTCGAGGATATCAAGATCTGGCCTCGGCAGTTGGGCGGGAACCTCTAGCTAGCCGACTCACTATAGGGATAATCGCCCTGAGCAAAGACC | 0.102 ± 0.086 |
